Results filed as inconclusive are left out. Calls of active or inactive are those of the source. Calls come from the whole dose curve; as a rule, active = well fitted cell-killing curve with a large enough effect; inconclusive = small, poorly fitted or top-dose-only effect, or effect the other way; inactive = no such curve, though single readings can be large or run the other way.
What was measured:
[1] = Quantitative High-Throughput drug screen in 47 multiple myeloma cell lines against the NCATS MIPE library collection: KMS27_JCRB cell viability assay (AID 1918970); note: nearly all actives have a fitted effect of over 30% in size
Outline: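 CellTiter-Glo luminescence after 48 h drug exposure at 37 °C; 500 cells/well, 1536-well format, pin-tool compound addition; DMSO = 100%, media-only = 0% viability.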

[2] = Quantitative High-Throughput drug screen in 47 multiple myeloma cell lines against the NCATS MIPE library collection: KMS12PE_JCRB cell viability assay (AID 1918972); note: nearly all actives have a fitted effect of over 30% in size
Outline: (§1)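 CellTiter-Glo luminescence (ATP) after 48 h compound exposure, 37C/5% CO2; 500 cells/well; MIPE 4.0 approved/investigational drugs pinned in; DMSO = 100%, media only = 0% viability.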

[3] = Quantitative High-Throughput drug screen in 47 multiple myeloma cell lines against the NCATS MIPE library collection: KMS21BM_JCRB cell viability assay (AID 1918974); conditions: ATP luminescence, 48 h; viability: at 45.8 µM (top of the series) unless noted
Outline: (§2)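 Myeloma cells (500 per well) were exposed to MIPE 4.0 compounds by pin transfer and incubated 48 hours at 37C, 5% CO2. Viability was read as ATP by CellTiter-Glo luminescence, normalised to DMSO (100%) and media-only (0%) wells.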

[4] = Quantitative High-Throughput drug screen in 47 multiple myeloma cell lines against the NCATS MIPE library collection: MMM1_PLB cell viability assay (AID 1918976); note: nearly all actives have a fitted effect of over 35% in size
Outline: (§3)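 500 cells/well; MIPE 4.0 drugs pin-transferred; 48 h, 37C, 5% CO2. CellTiter-Glo, 5 min RT, luminescence. Controls: DMSO 100%, media 0%.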

[5] = Quantitative High-Throughput drug screen in 47 multiple myeloma cell lines against the NCATS MIPE library collection: MOLP8_DSMZ cell viability assay (AID 1918977); note: nearly all actives have a fitted effect of over 45% in size
Outline: as §3

[6] = Quantitative High-Throughput drug screen in 47 multiple myeloma cell lines against the NCATS MIPE library collection: KMS12BM_JCRB cell viability assay (AID 1918971); note: nearly all actives have a fitted effect of over 35% in size
Outline: as §1

[7] = Quantitative High-Throughput drug screen in 47 multiple myeloma cell lines against the NCATS MIPE library collection: KMS26_JCRB cell viability assay (AID 1918975); note: nearly all actives have a fitted effect of over 45% in size
Outline: as §1

[8] = Quantitative High-Throughput drug screen in 47 multiple myeloma cell lines against the NCATS MIPE library collection: KMS20_JCRB cell viability assay (AID 1918973); note: nearly all actives have a fitted effect of over 45% in size
Outline: as §2

[9] = Quantitative High-Throughput drug screen in 47 multiple myeloma cell lines against the NCATS MIPE library collection: Karpas25_ECACC cell viability assay (AID 1918968; note: nearly all actives have a fitted effect of over 35% in size)
Outline: as §2
Potency is the fitted concentration of half-maximal effect.

O=C1NC(=O)C(=Cc2ccc(-c3ccc(F)cc3)o2)S1
Potency [1]: inactive | Potency [2]: 4.18 µM (active) | Potency [3]: 2.09 µM (active) | Potency [4]: 11.8 µM (active) | Potency [5]: inactive

CCC(=O)O[C@]1(C(=O)CO)CC[C@H]2[C@@H]3CCC4=CC(=O)CC[C@]4(C)[C@@H]3CC[C@@]21C
Potency [1]: inactive | Potency [2]: inactive

CC[C@]1(O)C[C@@H]2CN(CCc3c([nH]c4ccccc34)[C@@](C(=O)OC)(c3cc4c(cc3OC)N(C=O)[C@@H]3C45CCN4CC=C[C@](CC)([C@H]45)[C@@H](OC(C)=O)[C@]3(O)C(=O)OC)C2)C1 (stereo partly drawn)
Potency [1]: inactive | Potency [6]: 18.7 µM (active) | Potency [2]: inactive | Potency [7]: 23.5 µM (active) | Potency [4]: 10.5 µM (active)

CCOc1ccc(Nc2nc(-c3c(C)nc4ccccn34)cs2)cc1
Potency [6]: 0.0066 µM (active) | Potency [2]: 0.003 µM (active) | Potency [8]: inactive | Potency [7]: 0.332 µM (active) | Potency [4]: 20.9 µM (active)

CC=CCC=CCCC(=O)[C@H]1O[C@@H]1C(N)=O
Potency [9]: 18.7 µM (active) | Potency [2]: 23.5 µM (active) | Potency [5]: 14.8 µM (active)

O=C(O)c1ccc(-c2c[nH]c3ncc(-c4ccccc4)cc23)cc1C1CCCC1
Potency [2]: inactive | viability [3]: 272% (active) | Potency [7]: inactive | Potency [5]: inactive

CN(C)Cc1cccc(N=C(c2ccccc2)c2c(O)[nH]c3cc(C(=O)N(C)C)ccc23)c1
Potency [2]: 16.6 µM (active) | Potency [3]: 9.35 µM (active)

Cc1ccc(/C=N/NC(=O)c2ccccc2Oc2ccccc2)o1
Potency [6]: 23.5 µM (active) | Potency [8]: 16.6 µM (active)

NC(=O)[C@@H](CCC(F)(F)F)N(Cc1ccc(-c2ncon2)cc1F)S(=O)(=O)c1ccc(Cl)cc1
Potency [1]: inactive | Potency [6]: 18.7 µM (active) | Potency [7]: inactive | Potency [4]: 26.4 µM (active)

N[C@@]1(C(=O)O)CS(=O)(=O)[C@H]2[C@H](C(=O)O)[C@H]21
Potency [5]: inactive

c1cc(-c2sc(-c3ccncc3)c(-c3ccncc3)c2-c2ccncc2)ccn1
Potency [1]: 3.32 µM (active) | Potency [2]: 2.96 µM (active) | Potency [5]: inactive

COC1CCC(N(C(=O)C2CCC(C)CC2)c2cc(C3=CCCCC3)sc2C(=O)O)CC1 (stereo not drawn)
Potency [1]: inactive | Potency [2]: inactive | Potency [8]: inactive | Potency [3]: inactive | Potency [7]: inactive

Nc1ncnc2ccccc12
Potency [1]: inactive | Potency [5]: inactive

Reference: PubChem BioAssay (NCATS)
